Screening data from PubChem BioAssay.
NPC1 prom act: NPC1 promoter activation | Potency, µM (top dose mostly 9.22 µM), most hits filed as activators | hit rate 2.4% among 320,000 | Huh7 NPC1 promoter luciferase reporter, 24 h; further: nearly all actives have a fitted effect of over 60% in size
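NPC1 promoter–luciferase Huh7 cells; 24 h compound; luminescence.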
ELG1 genotox: induces genotoxicity in HEK293T cells with luciferase-tagged ELG1 | HEK293T ELG1-luciferase reporter, luminescence, 16 h | hit rate 1.3% among 330,000 | Potency, µM (highest dose often 46 µM), actives largely listed as activators; further: nearly all actives have a fitted effect of over 60% in size
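Reporter readout depends on ELG1 protein level, which increases with genetic stress. After 16 hr compound exposure at 37 °C, luciferase activity was quantified using ONE-Glo.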
Rab9 promoter act: activators of Rab9 promoter; Huh7 Rab9 promoter-luciferase reporter, luminescence, 24 h; Potency, µM (titrated, usually from 9.22 µM), usual class: activators; hit rate 2.8% among 320,000; further: nearly all actives have a fitted effect of over 60% in size
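Promoter activation is measured as luciferase luminescence in Huh7 cells stably transfected with a Rab9 promoter–luciferase construct, following 24 h compound exposure at 37 °C and 10 min reagent incubation at ambient temperature.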
SMN2 splice up: SMN2 splice variant enhancement | HEK293 SMN2-luciferase splicing reporter, luminescence, 30-36 h | Potency, µM (top dose mostly 46.1 µM), actives largely listed as activators | hit rate 2.8% among 210,000; further: nearly all actives have a fitted effect of over 55% in size
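qHTS luciferase splicing reporter: luminescence rises when SMN2 exon 7 is included in transfected HEK293 cells. Compound exposure lasted 30-36 h at 37C, with 4.5 mM final sodium butyrate as control, followed by a ONE-Glo read.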
FLuc modulator: counter-screen for miR-21 project: firefly luciferase inhibitors or activators; P08659; purified FLuc, Km substrates, luminescence inhibition; Potency, µM (titrated, usually from 57.5 µM), most hits filed as inhibitors; hit rate 6.9% among 360,000; further: nearly all actives have a fitted effect of over 55% in size
Target sequence (P08659 whole entry, looked up): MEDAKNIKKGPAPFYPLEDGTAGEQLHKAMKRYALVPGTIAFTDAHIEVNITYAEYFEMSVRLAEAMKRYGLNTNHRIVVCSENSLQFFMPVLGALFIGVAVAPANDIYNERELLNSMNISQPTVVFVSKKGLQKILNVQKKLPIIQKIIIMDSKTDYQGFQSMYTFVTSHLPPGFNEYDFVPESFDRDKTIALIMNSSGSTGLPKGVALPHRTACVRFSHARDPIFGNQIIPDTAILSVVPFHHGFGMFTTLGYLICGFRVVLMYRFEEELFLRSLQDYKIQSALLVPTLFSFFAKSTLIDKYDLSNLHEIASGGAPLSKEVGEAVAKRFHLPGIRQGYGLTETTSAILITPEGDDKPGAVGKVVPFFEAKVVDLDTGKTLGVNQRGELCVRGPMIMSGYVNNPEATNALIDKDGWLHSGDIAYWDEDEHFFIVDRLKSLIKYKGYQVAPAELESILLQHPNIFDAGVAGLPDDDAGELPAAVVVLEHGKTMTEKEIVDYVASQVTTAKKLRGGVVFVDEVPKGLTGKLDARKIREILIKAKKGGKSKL
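Purified P. pyralis luciferase (10nM final) with 10uM D-luciferin and 10uM ATP (Km levels) in 50mM Tris acetate pH 7.5, 10mM Mg acetate, 0.01% Tween-20, 0.05% BSA; qHTS 6-point titration, ~60 µM downward; luminescence read.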
KinaseGlo FLuc: counter-screen: inhibitors of Kinase-Glo firefly luciferase. Potency, µM (titrated, usually from 38.3 µM), actives largely listed as inhibitors. Kinase-Glo luciferase, ATP luminescence, 8 min. hit rate 0.28% among 200,000. AID 1379; further: nearly all actives have a fitted effect of over 60% in size
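Substrate mix (final 50 mM imidazole pH 7.2, 50 mM KCl, 7 mM MgCl2, 10 uM ATP, 0.01% Tween 20, 0.05% BSA) plus pin-tool compound, then Kinase-Glo detection mix; 8 min ambient, luminescence read.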
Numbers stand for hits; [ ] = remark or other dose. Rows were chosen to be rich in hits. Some 7.3% of all compounds tested hit in one or more screens of this group. The call rests on the fitted dose curve; in most records, active means well fitted curve in the direction sought with a large enough effect; inconclusive means small, poorly fitted or top-dose-only effect, or another doubt; inactive means no such curve, though single readings can be large; an effect the other way counts as inactive or inconclusive.

For Cc1ccccc1NC(=O)N1CCc2cc(S(=O)(=O)N3CCC(C)CC3)ccc21 the results were SMN2 splice up inactive and FLuc modulator inactive.
Screening COc1ccc2c(CNC3CCCCCC3)c(C(=O)O)n(Cc3ccc(C)cc3)c2c1 returned FLuc modulator inactive.
CCCCCCc1c(C)c2ccc(OCC(=O)N3CCC[C@H]3C(=O)O)c(C)c2oc1=O was read as NPC1 prom act inactive, ELG1 genotox inactive, Rab9 promoter act inactive and FLuc modulator 16.9µM.
Screening Cc1cc(C)cc(S(=O)(=O)Nc2cccc(-c3ccc(N4CCOCC4)nn3)c2)c1 returned FLuc modulator 12µM.
Screening CCOC(=O)NNc1nncc2ccccc12 returned NPC1 prom act inactive, ELG1 genotox inactive, Rab9 promoter act inactive, SMN2 splice up inactive, FLuc modulator inactive and KinaseGlo FLuc inactive.
Screening O=C(Cc1ccc(Br)cc1)N1CCCC1 returned NPC1 prom act inactive, ELG1 genotox inactive, Rab9 promoter act inactive and FLuc modulator inactive.
Cc1ccc(C(=O)Nc2onc3c2CCCC3)cc1 was read as SMN2 splice up 2.5µM and FLuc modulator 0.3µM.
FC(F)(F)c1cccc(NC(=S)NC2CCCC2)c1 was read as NPC1 prom act inactive, ELG1 genotox inactive, Rab9 promoter act inactive, SMN2 splice up inactive, FLuc modulator inactive and KinaseGlo FLuc inactive.
CC(=O)c1ccc(NC(=O)c2ccc(CNc3c(N4CCOCC4)c(=O)c3=O)cc2)cc1 was read as NPC1 prom act inactive, ELG1 genotox inactive, Rab9 promoter act inactive and FLuc modulator 12µM.
Screening O=C(CSc1ncn[nH]1)c1ccc2c(c1)OCCO2 returned NPC1 prom act inactive, ELG1 genotox inconclusive, Rab9 promoter act inactive[1.84 µM], SMN2 splice up inactive, FLuc modulator inconclusive and KinaseGlo FLuc inactive.
`Cc1cc(/C=C2\NC(=S)N(C)C2=O)ccc1N1CCCC1` gave NPC1 prom act inconclusive, ELG1 genotox inconclusive, Rab9 promoter act 3.5µM, FLuc modulator 7.6µM and KinaseGlo FLuc inactive.
`O=C(Nc1nccs1)c1ccc2c(c1)OCO2` gave NPC1 prom act 2.2µM, ELG1 genotox inconclusive, Rab9 promoter act 1.6µM and FLuc modulator 6µM.
O=C(Nc1ccc2c(c1)OCO2)N1CCOCC1 was read as NPC1 prom act inactive, ELG1 genotox inactive, Rab9 promoter act inactive, FLuc modulator inactive and KinaseGlo FLuc inactive.
`CC(C)Cn1c(/C=C/c2ccc(F)cc2)nc2ccccc21` gave SMN2 splice up 18µM and FLuc modulator 2.4µM.
Screening Cc1c(N=C=O)cccc1N=C=O returned SMN2 splice up inactive.
Cc1cccc(Cn2c(CNS(=O)(=O)c3ccc(C(C)C)cc3)nc3cccnc32)c1 was read as FLuc modulator inactive.
For O=C(Nc1cccc(-c2cn3cccnc3n2)c1)c1ccc2c(c1)OCO2 the results were NPC1 prom act inactive, ELG1 genotox inactive, Rab9 promoter act inactive, SMN2 splice up inactive, FLuc modulator 12µM and KinaseGlo FLuc inactive.
COc1ccc(/C=C/C(=O)NCCSCc2ccco2)cc1 was read as NPC1 prom act inactive, ELG1 genotox inactive, Rab9 promoter act inactive, SMN2 splice up inactive, FLuc modulator 16.9µM and KinaseGlo FLuc inactive.
Screening OCc1ccncc1.OCc1ccncc1.[Cl][Pt]([Cl])([Cl])[Cl] returned SMN2 splice up inactive[9.22 µM] and KinaseGlo FLuc inactive[7.66 µM].
For CCC(=O)c1ccc(CCCCCC(=O)O)s1 the results were NPC1 prom act inactive, ELG1 genotox inactive, Rab9 promoter act inactive, FLuc modulator 9.5µM and KinaseGlo FLuc inactive.
`CC(=O)c1ccc(NC(=O)CSc2nccn2Cc2ccc3c(c2)OCO3)cc1` gave FLuc modulator inactive.
`COc1ccc(CNC(=O)C(=O)NCC(c2cccs2)S(=O)(=O)c2cccs2)cc1` (configuration not stated) gave FLuc modulator inactive.
